Records with an inconclusive call do not appear. The source made the active and inactive calls. Calls come from the whole dose curve; as a rule, active = well fitted inhibition curve with a large enough effect; inconclusive = small, poorly fitted or top-dose-only effect; inactive = flat fitted curve, though single readings scatter.
What follows are molecules tested on CRL-7250 (assay: qHTS assay to identify novel small-molecules to repurpose for Merkel cell carcinoma treatment (AID 1296009; note: nearly all actives have a fitted effect of over 60% in size)). Settings: MCC and control cell lines, CellTiter-Glo viability, 72 h; at 44.8 µM (top of the series) unless noted.
Outline: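 CellTiter-Glo luminescence after 72 hr compound exposure at 37 degree celsius gave cell viability. Libraries NPC and MIPE were run as 8- and 11-point dose responses; RLUs normalized to DMSO (negative) and no-cell (cytotoxicity) controls.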

SMILES | outcome
CCC(=O)O[C@]1(C(=O)SCF)[C@H](C)C[C@H]2[C@@H]3C[C@H](F)C4=CC(=O)C=C[C@]4(C)[C@@]3(F)[C@@H](O)C[C@@]21C | inactive
COc1ccccc1OC(=O)Oc1ccccc1OC | inactive
CCN(CCCc1ccccc1)CCCc1ccccc1 | inactive
CC(C(O)c1ccc(O)cc1)N1CCC(Cc2ccccc2)CC1 (configuration not stated) | inactive [at 17.4 µM]
O=C(O)C1CCC1 | inactive
CC(C)(C)C(=O)C(Oc1ccc(Cl)cc1)n1ccnc1 (configuration not stated) | inactive
N[C@@H](Cc1c[nH]c2ccc(O)cc12)C(=O)O | inactive
CC(=O)NC(Cc1ccccc1)C(=O)O (configuration not stated) | inactive [at 92 µM]
OC(C#CCN1CCCC1)(c1ccccc1)c1ccccc1 | inactive
O=c1[nH]c2cc(C(F)(F)F)c(N3CCOCC3)cc2n(CP(=O)(O)O)c1=O | inactive
O=C(O)Cn1c(C(=O)Nc2nc(-c3ccccc3Cl)cs2)cc2ccccc21 | inactive
Nc1c2c(nc3c1CCC3)CCCC2 | inactive
Cc1cc(O)c(C)c(C)c1O | inactive
C[C@]12CCC(=O)C=C1[C@@H]1C[C@@H]1[C@H]1[C@@H]3[C@@H]4C[C@@H]4[C@@]4(CCC(=O)O4)[C@@]3(C)CC[C@@H]12 | inactive
O=C(OCC(COC(=O)c1cccnc1)(COC(=O)c1cccnc1)COC(=O)c1cccnc1)c1cccnc1 | inactive
COc1cc([C@H]2Oc3cc([C@H]4Oc5cc(O)cc(O)c5C(=O)[C@@H]4O)ccc3O[C@@H]2CO)ccc1O | inactive
CC1(C)OC[C@@H](COC(=O)CCc2ccc(OC[C@@H](O)CNCCNC(=O)N3CCOCC3)cc2)O1 | inactive
CN(C)C/C=C(/c1ccc(Br)cc1)c1cccnc1 | inactive
CCOc1cc(N)c(Cl)cc1C(=O)NCC1CN(Cc2ccc(F)cc2)CCO1 (configuration not stated) | inactive

SMILES | outcome
O=C(O)c1cn(C2CC2)c2cc(Cl)c(F)cc2c1=O | inactive
CCCCCCCCCCCCCCCCCCOCC(O)CO (configuration not stated) | inactive
O=c1ccc2ccccc2o1 | inactive
OC(CCN1CCCCC1)(c1ccccc1)c1ccccc1 | inactive
O=C1[C@H]2CCCC[C@H]2C(=O)N1CCCCN1CCN(c2nsc3ccccc23)CC1 | inactive
COc1ccc(C(Cl)=C(c2ccc(OC)cc2)c2ccc(OC)cc2)cc1 | inactive
CC(C)NCCCC1(C(N)=O)c2ccccc2-c2ccccc21 | inactive
Cc1[nH]c(C)c(Cl)c(=O)c1Cl | inactive [at 17.4 µM]
Nc1nc2ncc(CNc3ccc(C(=O)N[C@@H](CCC(=O)O)C(=O)O)cc3)nc2c(=O)[nH]1 | inactive
CC(=O)N1C[C@H](O)C[C@H]1C(=O)O | inactive
Cc1c(N(C)C)c(=O)n(-c2ccccc2)n1C | inactive
CC(=O)OCC(=O)Nc1cc(C#N)cc(NC(=O)COC(C)=O)c1Cl | inactive
Cc1[nH]c(=O)c(C#N)cc1-c1ccc2nccn2c1 | inactive
OCCN1CCN(CCCN2c3ccccc3C=Cc3ccccc32)CC1 | inactive
CN1[C@@H]2CC[C@H]1CC(OC(=O)c1c[nH]c3ccccc13)C2 (some centres not stated) | inactive
COc1ccccc1N1CCN(CCCNc2cc(=O)n(C)c(=O)n2C)CC1 | inactive
Cc1cccc(CN2CCN(C(c3ccccc3)c3ccc(Cl)cc3)CC2)c1 (configuration not stated) | inactive
CCOC(=O)[C@H](CCc1ccccc1)N[C@H]1CS[C@H](c2cccs2)CN(CC(=O)O)C1=O | inactive
